Results filed as inconclusive are left out. Activity calls are given as the source filed them. Calls follow the shape of the dose curve; as a rule, active = well fitted curve in the direction sought with a large enough effect; inconclusive = small, poorly fitted or top-dose-only effect, or another doubt; inactive = no such curve, though single readings can be large; an effect the other way counts as inactive or inconclusive.
Assays:
[1] = qHTS of pediatric cancer cell lines to identify multiple opportunities for drug repurposing: Primary screen for U-2 OS cells (AID 1347096); also: nearly all actives have a fitted effect of over 50% in size; also: potency is read from the fitted curve at half-maximal effect;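 as to activity change, negative = cytotoxic: plate controls were DMSO wells for no effect and bortezomib positive control wells for full effect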
How it was run: (§1)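 Cells (500-1,000/well) rested 5 h, then received compounds for 48 h; metabolically active cells were measured by CellTiter-Glo luminescence. Final concentrations spanned up to 46 µM (MIPE, 11-point) or 0.59 nM-46 µM (NPC, 8-point) in primary screens, 11-point in follow-ups.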

[2] = qHTS of pediatric cancer cell lines to identify multiple opportunities for drug repurposing: Primary screen for Saos-2 cells (AID 1347097); also: nearly all actives have a fitted effect of over 40% in size; also: potency is read from the fitted curve at half-maximal effect; as to activity change, negative = cytotoxic: % is scaled to controls: 0 for no effect and ±100 for the full control effect
How it was run: (§2)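 Primary screen of approved and investigational compounds on cells in growth media at 37 degrees C, 5% CO2. MIPE set at 11-point and NPC set at 8-point dilutions; viability scored by ATP-based luminescence at 48 hours.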

[3] = qHTS of pediatric cancer cell lines to identify multiple opportunities for drug repurposing: Primary screen for NB1643 cells (AID 1347099); also: nearly all actives have a fitted effect of over 50% in size; also: potency is read from the fitted curve at half-maximal effect;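 as to activity change, negative = cytotoxic: plate controls were DMSO neutral control for no effect and bortezomib positive control for full effect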
How it was run: as §2

[4] = qHTS of pediatric cancer cell lines to identify multiple opportunities for drug repurposing: Primary screen for OHS-50 cells (AID 1347103); also: nearly all actives have a fitted effect of over 40% in size; also: potency is read from the fitted curve at half-maximal effect;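 as to activity change, negative = cytotoxic: plate controls were DMSO neutral control for no effect and bortezomib positive control for full effect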
How it was run: as §1

[5] = qHTS of pediatric cancer cell lines to identify multiple opportunities for drug repurposing: Primary screen for control Hh wild type fibroblast cells (AID 1347106);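 also: series mostly up to about 46 µM; % is scaled to controls: 0 for no effect and ±100 for the full control effect; a drop in luminescence marks cytotoxicity and a rise apparent proliferation; nearly all actives have a fitted effect of over 55% in size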
How it was run: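 Cells (500-1,000/well) in growth media were settled 5 h at 37 degrees C, then given compounds for 48 h. Viability was read as CellTiter-Glo luminescence. Primary runs used MIPE at 11 points (0.78 nM-46 µM) and NPC at 8 points (0.59 nM-46 µM); follow-ups used 11 points.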

[6] = qHTS of pediatric cancer cell lines to identify multiple opportunities for drug repurposing: Primary screen for BT-12 cells (AID 1347101); also: nearly all actives have a fitted effect of over 25% in size; also: potency is read from the fitted curve at half-maximal effect;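 as to activity change, negative = cytotoxic: plate controls were DMSO for no effect and bortezomib positive control for full effect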
How it was run: as §1

[7] = qHTS of pediatric cancer cell lines to identify multiple opportunities for drug repurposing: Primary screen for RD cells (AID 1347104);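 also: plate controls were DMSO for no effect and bortezomib for full effect; nearly all actives have a fitted effect of over 55% in size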
How it was run: as §2

[8] = qHTS of pediatric cancer cell lines to identify multiple opportunities for drug repurposing: Primary screen for MG 63 (6-TG R) cells (AID 1347105); also: nearly all actives have a fitted effect of over 50% in size; also: potency is read from the fitted curve at half-maximal effect; as to activity change, negative = cytotoxic: % is scaled to controls: 0 for no effect and ±100 for the full control effect
How it was run: as §2

[9] = qHTS of pediatric cancer cell lines to identify multiple opportunities for drug repurposing: Primary screen for Rh30 cells (AID 1347107); also: series mostly up to about 46 µM; % is scaled to controls: 0 for no effect and ±100 for the full control effect; nearly all actives have a fitted effect of over 75% in size
How it was run: as §1

[10] = qHTS of pediatric cancer cell lines to identify multiple opportunities for drug repurposing: Primary screen for Rh41 cells (AID 1347108);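 also: series mostly up to about 46 µM; luminescence drop marks cytotoxic hits; nearly all actives have a fitted effect of over 70% in size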
How it was run: as §2

[11] = qHTS of pediatric cancer cell lines to identify multiple opportunities for drug repurposing: Primary screen for Rh18 cells (AID 1347102); also: % is scaled to controls: 0 for no effect and ±100 for the full control effect; nearly all actives have a fitted effect of over 65% in size
How it was run: as §1

[12] = qHTS of pediatric cancer cell lines to identify multiple opportunities for drug repurposing: Primary screen for LAN-5 cells (AID 1347100);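 also: plate controls were DMSO neutral control for no effect and bortezomib positive control for full effect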
How it was run: as §1

[13] = qHTS of pediatric cancer cell lines to identify multiple opportunities for drug repurposing: Confirmatory screen for A673 cells (AID 1347110);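 also: cells exposed to compound for 48 h before the viability read; plate controls were DMSO neutral control for no effect and bortezomib positive control for full effect; nearly all actives have a fitted effect of over 65% in size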
How it was run: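 A673 cells at 500-1,000 cells/well were dosed 5 h after plating, in dilution series up to 46 uM final; primary runs used 8 or 11 points and confirmatory runs used 11 points. Viability was read by CellTiter-Glo luminescence after 48 h, against DMSO and 2.3 uM bortezomib controls.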

[14] = qHTS of pediatric cancer cell lines to identify multiple opportunities for drug repurposing: Confirmatory screen for BT-12 cells (AID 1347112); also: % is scaled to controls: 0 for no effect and ±100 for the full control effect; nearly all actives have a fitted effect of over 55% in size
How it was run: as §1

[15] = qHTS of pediatric cancer cell lines to identify multiple opportunities for drug repurposing: Confirmatory screen for NB-EBc1 cells (AID 1347115);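 also: cells exposed to compound for 48 h before the viability read; % is scaled to controls: 0 for no effect and ±100 for the full control effect; nearly all actives have a fitted effect of over 45% in size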
How it was run: as §1

[16] = qHTS of pediatric cancer cell lines to identify multiple opportunities for drug repurposing: Confirmatory screen for SK-N-MC cells (AID 1347111);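 also: cells exposed to compound for 48 h before the readout; plate controls were DMSO for no effect and bortezomib for full effect; nearly all actives have a fitted effect of over 70% in size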
How it was run: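 Seed 500-1,000 cells/well; rest 5 h at 37 degrees C. Pin-transfer compounds, 11-point titration. Incubate 48 h. Add CellTiter-Glo, 15 min RT, read luminescence.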

CC[C@]12CCCN3CCc4c(n(c5ccccc45)C(=O)C1)[C@@H]32
active: Potency [2] 13.3 µM | Potency [4] 27.6 µM
inactive: Potency [1] | Potency [3] | Potency [5]

CCCCCCCCCCCCCCC[C@H](O)[C@@H](N)CO
inactive: Potency [1] | Potency [2] | Potency [3] | Potency [6] | Potency [4] | Potency [7] | Potency [8] | Potency [5] | Potency [9] | Potency [10]

O=C1C(CCS(=O)c2ccccc2)C(=O)N(c2ccccc2)N1c1ccccc1 (stereo not given)
inactive: Potency [1] | Potency [2] | Potency [3] | Potency [6] | Potency [11] | Potency [4] | Potency [7] | Potency [8] | Potency [5] | Potency [9] | Potency [10]

CCOC(=O)C(C#N)=C(c1ccccc1)c1ccccc1
inactive: Potency [1] | Potency [2] | Potency [3] | Potency [12] | Potency [6] | Potency [11] | Potency [7] | Potency [8] | Potency [5] | Potency [9] | Potency [10]

Cc1c[nH]c2ccccc12
inactive: Potency [1] | Potency [2] | Potency [12] | Potency [6] | Potency [11] | Potency [4] | Potency [7] | Potency [8] | Potency [5] | Potency [9] | Potency [10]

CCCc1ncc(C[n+]2ccccc2C)c(N)n1
inactive: Potency [1] | Potency [2] | Potency [3] | Potency [6] | Potency [11] | Potency [4] | Potency [7] | Potency [8] | Potency [5] | Potency [9]

N[C@H](C(=O)O)[C@@H](O)c1ccc(O)c(O)c1
inactive: Potency [1] | Potency [2] | Potency [3] | Potency [6] | Potency [4] | Potency [7] | Potency [8] | Potency [5] | Potency [9] | Potency [10]

Cn1c(=O)c2[nH]c(Br)nc2n(C)c1=O
inactive: Potency [1] | Potency [2] | Potency [12] | Potency [6] | Potency [11] | Potency [4] | Potency [7] | Potency [8] | Potency [5] | Potency [9] | Potency [10]

C#C[C@]1(O)CC[C@H]2[C@@H]3CCc4cc(OC)ccc4[C@H]3CC[C@@]21C
inactive: Potency [1] | Potency [2] | Potency [3] | Potency [6] | Potency [11] | Potency [7] | Potency [8] | Potency [5] | Potency [9]

CC(C)n1c(/C=C/[C@@H](O)C[C@@H](O)CC(=O)O)c(-c2ccc(F)cc2)c2ccccc21
active: Potency [1] 6.68 µM | Potency [2] 1.5 µM | Potency [3] 10.6 µM | Potency [4] 6.92 µM | Potency [8] 0.841 µM
inactive: Potency [12]

CCOC(=O)c1c(N)sc2c1CCN(Cc1ccccc1)C2
inactive: Potency [1] | Potency [2] | Potency [3] | Potency [11] | Potency [8] | Potency [5] | Potency [9] | Potency [10]
active: Potency [6] 17.4 µM | Potency [4] 17.4 µM

NCc1ccccc1Sc1ccccc1CO
inactive: Potency [1] | Potency [2] | Potency [3] | Potency [6] | Potency [7] | Potency [8] | Potency [9]

Cc1nc(-c2ccc(Cl)cc2)oc1COC(C)(C)C(=O)O
inactive: Potency [1] | Potency [2] | Potency [3] | Potency [12] | Potency [6] | Potency [11] | Potency [4] | Potency [8] | Potency [9] | Potency [10]

CN(C)CCC[C@@]1(c2ccc(F)cc2)OCc2cc(C#N)ccc21
inactive: Potency [1] | Potency [2] | Potency [3] | Potency [12] | Potency [6] | Potency [11] | Potency [4] | Potency [8] | Potency [9] | Potency [10]

C=C1c2cccc(O)c2C(O)=C2C(=O)[C@]3(O)C(O)=C(C(N)=O)C(=O)[C@@H](N(C)C)[C@@H]3[C@@H](O)[C@H]12
inactive: Potency [1] | Potency [2] | Potency [12] | Potency [11] | Potency [4] | Potency [7] | Potency [8] | Potency [5] | Potency [9] | Potency [10]

CCN(CC)CCOc1ccccc1C(=O)CCc1ccccc1
inactive: Potency [1] | Potency [2] | Potency [3] | Potency [6] | Potency [11] | Potency [7] | Potency [8] | Potency [5] | Potency [9]

CC(=O)O[C@]1(C(C)=O)CC[C@H]2[C@@H]3C=C(Cl)C4=CC(=O)CC[C@]4(C)[C@H]3CC[C@@]21C
inactive: Potency [1] | Potency [2] | Potency [3] | Potency [12] | Potency [11] | Potency [8] | Potency [5] | Potency [9]

CCCCCCCCCCCCCC(=O)OC(C)C
inactive: Potency [1] | Potency [2] | Potency [12] | Potency [6] | Potency [11] | Potency [4] | Potency [7] | Potency [8] | Potency [5] | Potency [9] | Potency [10]

Cc1ccc(O)c([C@H](CCN(C(C)C)C(C)C)c2ccccc2)c1
inactive: Potency [1] | Potency [2] | Potency [3] | Potency [12] | Potency [6] | Potency [11] | Potency [8] | Potency [5] | Potency [9] | Potency [10]

NS(=O)(=O)c1cc2c(cc1Cl)NC(CC1CCCC1)NS2(=O)=O (stereo not given)
inactive: Potency [1] | Potency [2] | Potency [12] | Potency [6] | Potency [11] | Potency [7] | Potency [8] | Potency [5] | Potency [9] | Potency [10]

CCCCCCCCCCC[C@@H](C[C@@H]1OC(=O)[C@H]1CCCCCC)OC(=O)[C@H](CC(C)C)NC=O
inactive: Potency [13] | Potency [14] | Potency [15]

CCN[C@@H]1C[C@H](N)[C@@H](OC2OC(CN)=CCC2N)[C@H](O)[C@H]1O[C@H]1OC[C@](C)(O)[C@H](NC)[C@H]1O (stereo not given in full)
inactive: activity change, negative = cytotoxic [16] -2.44% [at 0.556 µM] | activity change, negative = cytotoxic [14] -6.5% [at 0.556 µM] | activity change, negative = cytotoxic [15] -1.08% [at 0.556 µM]

O[C@@H](c1cc(C(F)(F)F)nc2c(C(F)(F)F)cccc12)[C@H]1CCCCN1
inactive: Potency [5]
active: Potency [2] 21.1 µM | Potency [6] 15.5 µM | Potency [4] 21.9 µM | Potency [8] 26.6 µM

From PubChem BioAssay (NCATS)
